Measured values as given in PubChem BioAssay AID687001 (Broad Institute, 2013).
Results with a measured potency or affinity are listed apart. The source made the active and inactive calls.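 Rule for the calls: active = signal-lowering compounds whose fitted half-maximal concentration is at or below twice the top tested dose in every run; inconclusive = runs disagree, flat 30 to 70% inhibition, or poor curve fit; inactive = the rest.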

Target: Protein S100-A4 (Homo sapiens) (UniProt P26447)
Experiment: human S100A4 peptide interaction inhibition curves – biochemical, fluorescence polarization, cherry-picked hits, dose response (AID 687001);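 note: 0% = DMSO neutral control wells and -100% = TFP positive control wells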
Conditions: FP, S100A4/TAMRA-myosin IIA peptide binding; series mostly up to 11 µM; activity change, negative = inhibition: at the top concentration

Chain of Protein S100-A4 (Homo sapiens) (P26447 whole entry, looked up): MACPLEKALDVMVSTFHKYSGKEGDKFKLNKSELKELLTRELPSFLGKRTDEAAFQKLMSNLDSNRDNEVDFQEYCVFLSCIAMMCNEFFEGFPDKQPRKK

Activity change, negative = inhibition, inactive:
CCC(=O)Nc1ccc2c(c1)OC[C@H](C)N(Cc1ccccc1C(=O)O)C[C@H](C)[C@@H](OC)CN(C)C2=O -3.14%
Cc1ccc(CNS(=O)(=O)c2ccc(C)s2)cc1 0.881%
C[C@@H]1CN([C@@H](C)CO)C(=O)c2cc(NC(=O)CCCCCC(=O)Nc3ccccc3N)ccc2O[C@H]1CN(C)C(=O)Nc1ccc2c(c1)OCO2 4.37%
COC(=O)C[C@@H]1CC[C@H]2[C@H](COc3ccc(NS(=O)(=O)c4ccc(C)cc4)cc3C(=O)N2C)O1 8.48%
O=C(C[C@@H]1C[C@H]2c3cc(NC(=O)NC4CCCC4)ccc3O[C@H]2[C@H](CO)O1)NCCc1ccccc1 8.92%
COc1ccc(NC(=O)Nc2ccc3c(c2)C(=O)N([C@H](C)CO)C[C@H](C)[C@H](CN(C)Cc2ccc(C(F)(F)F)cc2)OCCCC[C@H](C)O3)cc1 2.09%
COc1ccc(CN(C)C[C@@H]2OCCCC[C@H](C)Oc3ccc(NS(=O)(=O)c4cn(C)cn4)cc3C(=O)N([C@@H](C)CO)C[C@H]2C)cc1 4.47%
COc1ccccc1NC(=O)N1CCCCN2[C@H](C1)[C@@H](c1ccc(C#CC3CC3)cc1)[C@@H]2CO 40.1%
COc1ccc(S(=O)(=O)Nc2ccc3c(c2)C(=O)N([C@H](C)CO)C[C@H](C)[C@H](CN(C)C(=O)Nc2ccccc2)OCCCC[C@H](C)O3)cc1 19%
O=C(C[C@H]1C[C@@H]2c3cc(NC(=O)c4cccnc4)ccc3O[C@@H]2[C@H](CO)O1)NCc1ccncc1 -7.1%
O=C(c1ccc(Br)o1)N1CCC(Cc2ccccc2)CC1 -1.09%
C#CCNCCS(=O)(=O)N(Cc1ccc(Br)cc1)[C@@H](CC(C)C)C(=O)O -1.51%
CC(C)(C)OC(=O)C[C@H]1C/C=C\C[C@H](CC(=O)N[C@H](CO)Cc2ccccc2)C(=O)N[C@H](Cc2ccccc2)COC1=O 2.92%
COCC(=O)N1[C@H](CO)[C@@H](c2ccccc2)C12CN(C(=O)Cc1ccccn1)C2 8.22%
CCCNC(=O)N1CC[C@@H]2[C@@H](CO)N(C)c3ccc(-c4ccc(F)cc4)cc3[C@@H]21 -1.37%
CCCNC(=O)Nc1ccc2c(c1)OC[C@H](C)N(C(=O)C1CC1)C[C@H](C)[C@@H](OC)CN(C)C2=O -1.54%
CO[C@@H]1CN(C)C(=O)c2ccc(NC(=O)c3ccc(F)cc3)cc2OC[C@H](C)N(C(=O)CC2CC2)C[C@H]1C 6.86%
O=S(=O)(NC(=NCc1ccccc1)c1ccccc1)c1ccccc1 -3.1%
OC(CNC1CCCCCC1)COc1cccc2ccccc12 (stereo unspecified) -4.69%
COc1ccc(-n2ncc3c2CC(C)(C)CC3NC(=O)CCc2c(C)nn(C)c2C)cc1 (stereo unspecified) -0.643%
CCCNC(=O)Nc1ccc2c(c1)OC[C@@H](C)N(C(=O)C1CC1)C[C@H](C)[C@@H](OC)CN(C)C2=O 1.76%
CC(=O)N1CC(C)Oc2ccc(S(=O)(=O)NC(CC(=O)O)c3cc(C)ccc3C)cc21 (stereo unspecified) 0.235%
C[C@@H]1CN([C@@H](C)CO)C(=O)c2cc(C#C[C@@H](C)O)cnc2O[C@H]1CN(C)C(=O)Cc1ccncc1 21%
COc1ccc(Cl)cc1-c1cc(C(=O)N[C@H](C)c2ccccc2)[nH]n1 -1.95%
O=C(O)CSc1c2c(nc3cc(C(=O)Nc4cccc(C(F)(F)F)c4)ccc13)CCCC2 6.23%
CN1c2ccc(-c3ccccc3)cc2[C@@H]2[C@@H](CCN2C(=O)c2cccc(F)c2)[C@@H]1CO 3.83% [at 10 µM]
COc1cc2cc(-c3ccc(O)cc3O)nc(C)c2cc1OC -6.81%
Cn1c(=O)[nH]c2c(nc(-c3ccc(Cl)cc3)n2C)c1=O -3.52%
COc1ccccc1NC(=O)N[C@H]1C=C[C@H](CC(=O)N2CCC(Cc3ccccc3)CC2)O[C@@H]1CO -0.027%
CCOC(=O)[C@]12CCCC=C1N(Cc1ccc3c(c1)OCO3)C(=O)[C@H](CC(=O)NCC1CCCCC1)C2 -3.59%
COCCNC(=O)C1CCCN(Cc2ccc(C(C)C)cc2)CC1 (stereo unspecified) -5.75%
O=C(c1ccccc1)c1ccc(C(=O)N2CCN(c3ccccc3O)CC2)cc1 -2.23%
CCCC(=O)Nc1ccc2c(c1)OC[C@@H](C)N(Cc1ccncc1)C[C@H](C)[C@H](OC)CN(C)C2=O -1.51%
CC1(C)Cc2cccc(OCC(=O)N3CCN(c4cccc(C(F)(F)F)c4)CC3)c2O1 -1.22%
O=C(Nc1ccc2ccccc2c1)c1ccccc1Cl 0.242%
O=C(Nc1ccccc1)N1CCCCN2[C@H](CO)[C@H](c3ccc(C#Cc4ccccn4)cc3)[C@H]2C1 18.6%
